Measured values taken from PubChem BioAssay AID720690 (Broad Institute, 2013).
Measured potencies and affinities stand elsewhere. The source made the active and inactive calls.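 The calls were made as follows: active = every repeat run showing a signal drop whose fitted half-maximal concentration is at most twice the top tested concentration; inconclusive = repeat runs disagree, or flat partial drop, or poor fit; inactive = the rest.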

Experiment: general mammalian cell viability loss – activator set, cherry-pick, cytotoxicity control for miR-122 modulator project, dose response (AID 720690)
Settings: HEK293T viability, CellTiter-Glo luminescence, 48 h; series mostly up to 26 µM

| SMILES | outcome |
| --- | --- |
| CN(C[C@H]1N[C@@H](CO)[C@H]1c1ccc(-c2cccc(F)c2)cc1)C(=O)C1CCC1 | inactive |
| Cc1cc(C)n(C(=O)Cn2nc(C)c(Br)c2C)n1 | inactive |
| CCNC(=O)C[C@@H]1CC[C@@H]2[C@@H](COc3ccc(NC(=O)C4CCCCC4)cc3C(=O)N2C)O1 | inactive |
| CNC(=O)C[C@H]1CC[C@@H]2[C@H](COc3ccc(NS(=O)(=O)c4ccc(F)cc4)cc3C(=O)N2C)O1 | inactive |
| CN1C(=O)c2cc(NC(=O)c3cccc(F)c3)ccc2OC[C@H]2O[C@H](CC(=O)O)CC[C@@H]21 | inactive |
| C[C@H](CO)N1C[C@H](C)[C@@H](CN(C)CC2CCCCC2)OCCCC[C@H](C)Oc2ccc(NC(=O)Nc3cccc4ccccc34)cc2C1=O | inactive |
| CCC(=O)N(C)C[C@@H]1[C@H](c2ccc(-c3ccccc3F)cc2)[C@H](CO)N1C(C)=O | inactive |
| Cc1ccccc1-c1ccc2c(c1)O[C@@H](CN(C)C(=O)Nc1ccc(F)cc1)[C@@H](C)CN([C@@H](C)CO)S2(=O)=O | inactive |
| N=c1c2c(-c3ccccc3)c(-c3ccccc3)n(Cc3ccccc3)c2ncn1CCCO | inactive |
| C[C@H](CO)N1C[C@H](C)[C@@H](CN(C)CC2CCCCC2)Oc2c(NS(=O)(=O)c3cccs3)cccc2C1=O | inactive |
| CN1C(=O)c2cc(NC(=O)c3ccc4c(c3)OCO4)ccc2OC[C@H]2O[C@@H](CC(=O)O)CC[C@@H]21 | inactive |
| COCC(=O)Nc1ccc2c(c1)C(=O)N(C)[C@H]1CC[C@@H](CC(=O)NC3CCCC3)O[C@H]1CO2 | inactive |
| COc1ccc(S(=O)(=O)N(C)C[C@@H]2Oc3cc(-c4cccc(F)c4)ccc3S(=O)(=O)N([C@@H](C)CO)C[C@H]2C)cc1 | inactive |
| COc1ccc(-c2ccc3c(c2)O[C@H](CN(C)C(=O)Nc2ccccc2F)[C@H](C)CN([C@@H](C)CO)S3(=O)=O)cc1 | inactive |
| CCC(=O)N1[C@H](CO)[C@H]2c3ccccc3N(C(=O)CC(F)(F)F)C[C@H]21 | inactive |
| COCC(=O)N(C)C[C@H]1Oc2cc(C#Cc3cccnc3)ccc2S(=O)(=O)N([C@H](C)CO)C[C@H]1C | inactive |
| CCC(=O)N(C)C[C@@H]1[C@@H](c2ccccc2)[C@H](CO)N1Cc1cccnc1 | inactive |
| COc1ccc2[nH]c(=O)c(COC(=O)c3ccco3)cc2c1 | inactive |
| CNC(=O)C[C@@H]1CC[C@@H]2[C@@H](COc3ccc(NC(=O)Nc4ccccc4OC)cc3C(=O)N2C)O1 | inactive |
| CN1C(=O)c2cc(NC(=O)Nc3cccc(Cl)c3)ccc2OC[C@H]2O[C@@H](CC(=O)NCCc3ccncc3)CC[C@H]21 | inactive |

| SMILES | outcome |
| --- | --- |
| COc1cccc(-c2ccc3c(c2)O[C@H](CN(C)C(=O)C2CCOCC2)[C@H](C)CN([C@H](C)CO)S3(=O)=O)c1 | inactive |
| COCC(=O)N(C)C[C@H]1Oc2cc(C#Cc3cccnc3)ccc2S(=O)(=O)N([C@@H](C)CO)C[C@H]1C | inactive |
| C[C@@H]1CN([C@H](C)CO)C(=O)c2cc(-c3cncnc3)cnc2O[C@H]1CN(C)Cc1ccc(Oc2ccccc2)cc1 | inactive |
| CCCNC(=O)C[C@H]1CC[C@@H]2[C@@H](COc3ccc(NC(=O)c4ccc(C(F)(F)F)cc4)cc3C(=O)N2C)O1 | inactive |
| O=C(Nc1ccc(CN2CCOCC2)cc1)c1ccc(-c2ccc(Cl)cc2Cl)o1 | inactive |
| Cc1ccc(-n2ncc(C(=O)Nc3cc(Cl)ccc3C)c2C2CCNCC2)cc1C | inactive |
| CN(C)CCCNC(=O)C[C@H]1CC[C@H]2[C@H](COc3ccc(NC(=O)NC4CCCC4)cc3C(=O)N2C)O1 | inactive |
| COCC(=O)N(C)C[C@H]1Oc2cc(-c3ccc(C#N)cc3)ccc2S(=O)(=O)N([C@H](C)CO)C[C@H]1C | inactive |
| CNC(=O)C[C@H]1CC[C@H]2[C@H](COc3ccc(NC(=O)c4cccc(OC)c4)cc3C(=O)N2C)O1 | inactive |
| C/C=C/c1ccc([C@@H]2[C@@H](CO)N(C(C)=O)[C@H]2CN(C(=O)COC)C(C)C)cc1 | inactive |
| CCCNC(=O)C[C@@H]1CC[C@@H]2[C@@H](COc3ccc(NC(=O)c4ccc(C(F)(F)F)cc4)cc3C(=O)N2C)O1 | inactive |
| COc1ccc(CC(NC(C)=O)C(=O)N2CCN(C(=O)N(C(C)C)C(C)C)CC2)cc1 (centres undefined) | inactive |
| CCN(C[C@@H]1N[C@H](CO)[C@H]1c1ccc(-c2ccc(F)cc2)cc1)C(=O)COC | inactive |
| CNC(=O)C[C@H]1CC[C@@H]2[C@H](COc3ccc(NC(=O)Nc4ccc(F)c(F)c4)cc3C(=O)N2C)O1 | inactive |
| CCNC(=O)CCC(=O)Nc1cc(Cl)ccc1C | inactive |
| CC(C)C(=O)Nc1ccc2c(c1)C(=O)N(C)[C@@H]1CC[C@@H](CC(=O)NCC3CC3)O[C@H]1CO2 | inactive |
| CC(=O)N1[C@H](CN(C)S(=O)(=O)c2ccccc2)[C@H](c2ccccc2)[C@@H]1CO | inactive |
| C/C=C/c1ccc([C@H]2[C@@H](CO)N[C@@H]2CN(CC(C)C)C(=O)c2ccccn2)cc1 | inactive |
| N#CCc1c(C#N)c(N)nc(N2CCN(S(=O)(=O)c3ccccc3)CC2)c1C#N | inactive |
